This is part of a sample that, as a whole, favours compounds with a hit. Of some 79,000 tested, about 15% had one in any assay. Active and inactive are the calls of the source. Cut-off read from the data, not from the text of the source: active = growth inhibition above about 70%; inactive = the rest.
Key:
[1] = NCI Yeast Anticancer Drug Screen. Data for the rad50 strain (AID 155);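 note: 0% = growth of vehicle-only cultures of the same strain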; conditions: S. cerevisiae rad50 strain growth inhibition, active compounds read high
In short: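 Genetically altered yeast (DNA repair pathway); compound treatment; growth inhibition vs vehicle ctrl.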

[2] = NCI Yeast Anticancer Drug Screen. Data for the mec2-1 strain (AID 157); conditions: S. cerevisiae mec2-1 strain, active compounds read high
In short: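 Growth inhibition is read against vehicle-treated controls after compound exposure of the mec2-1 yeast strain, which is defective in DNA damage repair or cell cycle control.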

[3] = NCI Yeast Anticancer Drug Screen. Data for the sgs1 mgt1 strain (AID 161);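 note: 0% = growth of cultures given vehicle only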; conditions: S. cerevisiae sgs1 mgt1 strain, active compounds read high
In short: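 This yeast growth screen uses a strain with defined DNA-repair lesions; compound-treated growth is compared with vehicle-treated growth.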

[4] = NCI Yeast Anticancer Drug Screen. Data for the cln2 rad14 strain (AID 165);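 note: 0% = growth equal to vehicle treated cultures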; conditions: S. cerevisiae cln2 rad14 strain, active compounds read high
In short: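 Growth inhibition, relative to vehicle-treated controls, is the read-out. The test organism is a yeast strain with defined genetic alterations, cln2 rad14.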

[5] = NCI Yeast Anticancer Drug Screen. Data for the bub3 strain (AID 167); conditions: S. cerevisiae bub3 mutant strain, active compounds read high
In short: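 Yeast carrying a defined mutation is treated with each compound, and growth is compared with that of vehicle-exposed cells to give inhibition.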

[6] = NCI Yeast Anticancer Drug Screen. Data for the mlh1 rad18 strain (AID 175); conditions: S. cerevisiae mlh1 rad18 strain growth inhibition, active compounds read high
In short: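 Cells of a genetically altered yeast strain, deficient in DNA damage repair, were treated with compound. Their growth was then compared with that of vehicle-treated cultures to give inhibition.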

[7] = at 5.0 µM (retest, dose inferred, filed as 0.5)
[8] = at 50.0 µM (retest, dose inferred, filed as 5.0)

Measured: growth inhibition

S=C(N/N=C/c1ccco1)NC12CC3CC(CC(C3)C1)C2
inactive: [1]; [7] 29% | [1]; at 50.0 µM 2.95% | [2]; [7] 24% | [2]; at 50.0 µM 8.05% | [3]; at 50.0 µM 10.9% | [4]; [7] 51% | [4]; at 50.0 µM -0.25% | [5]; at 50.0 µM 13.4% | [6]; [7] 47% | [6]; at 50.0 µM 26.2%
active: [1]; [8] 94% | [2]; [8] 95% | [3]; [7] 76% | [3]; [8] 96% | [4]; [8] 91% | [5]; [7] 71% | [5]; [8] 93% | [6]; [8] 94%

CCCCCCCCCCn1cc[nH]c1=S
inactive: [1]; [7] 47% | [2]; [7] 47% | [4]; [7] 18% | [6]; [7] 59%
active: [1]; [8] 99% | [1]; at 50.0 µM 99% | [2]; [8] 99% | [2]; at 50.0 µM 99.2% | [3]; [7] 72% | [3]; [8] 99% | [3]; at 50.0 µM 99.3% | [4]; [8] 99% | [4]; at 50.0 µM 98.8% | [5]; [7] 72% | [5]; [8] 99% | [5]; at 50.0 µM 99.2% | [6]; [8] 98% | [6]; at 50.0 µM 99.3%

CCOSc1ccccc1
active: [3]; [8] 74% | [5]; [8] 74% | [6]; [8] 93%
inactive: [1]; [7] 3% | [1]; [8] 50% | [1]; at 50.0 µM 34.3% | [2]; [7] 5% | [2]; [8] 63% | [2]; at 50.0 µM 32.7% | [3]; [7] 3% | [3]; at 50.0 µM 16.2% | [4]; [7] 2% | [4]; [8] 22% | [4]; at 50.0 µM 16.1% | [5]; [7] 0% | [5]; at 50.0 µM 20.6% | [6]; [7] 21% | [6]; at 50.0 µM 56.7%

COC(=O)CSc1n[nH]c(-c2ccc(O)c([N+](=O)[O-])c2)n1
inactive: [1]; [7] 17% | [1]; [8] 47% | [1]; at 50.0 µM 53.9% | [2]; [7] 31% | [2]; [8] 56% | [2]; at 50.0 µM 53.2% | [3]; [7] 25% | [4]; [7] 40% | [4]; [8] 57% | [4]; at 50.0 µM 65.5% | [5]; [7] 35% | [5]; [8] 51% | [5]; at 50.0 µM 53% | [6]; [7] 30% | [6]; [8] 57% | [6]; at 50.0 µM 57.4%
active: [3]; [8] 71% | [3]; at 50.0 µM 75.6%

O=C1/C(=C/c2ccccc2[N+](=O)[O-])COc2ccccc21
inactive: [1]; [7] 37% | [1]; at 50.0 µM -4% | [2]; [7] 28% | [2]; at 50.0 µM 12.7% | [3]; [7] 21% | [3]; at 50.0 µM 13.2% | [4]; [7] 28% | [4]; at 50.0 µM 8.75% | [5]; [7] 34% | [5]; at 50.0 µM 15.1% | [6]; [7] 23% | [6]; at 50.0 µM 8.65%
active: [1]; [8] 94% | [2]; [8] 96% | [3]; [8] 92% | [4]; [8] 94% | [5]; [8] 98% | [6]; [8] 98%

COc1ccc2c(c1)CC1c3c(ccc(OC)c3O)CC2N1C (stereo not given)
inactive: [1]; [7] -15% | [1]; [8] 56% | [2]; [7] -44% | [2]; [8] 37% | [3]; [7] -6% | [3]; [8] 59% | [4]; [7] -24% | [4]; [8] 52% | [5]; [7] -4% | [6]; [7] -55% | [6]; [8] 61%
active: [1]; at 50.0 µM 86.7% | [2]; at 50.0 µM 91.3% | [3]; at 50.0 µM 93.7% | [4]; at 50.0 µM 92.5% | [5]; [8] 75% | [5]; at 50.0 µM 92% | [6]; at 50.0 µM 89.5%

Fc1cccc(C2SCc3nc4ccccc4n32)c1F (stereo not given)
active: [3]; at 50.0 µM 76.2% | [5]; at 50.0 µM 73.3% | [6]; at 50.0 µM 92%
inactive: [1]; [7] -4% | [1]; [8] 2% | [1]; at 50.0 µM 63.3% | [2]; [7] -5% | [2]; [8] 23% | [2]; at 50.0 µM 54.8% | [3]; [7] -3% | [3]; [8] 28% | [4]; [7] -12% | [4]; [8] -7% | [4]; at 50.0 µM 40.2% | [5]; [7] -5% | [5]; [8] 14% | [6]; [7] -8% | [6]; [8] 7%

O=C(O)C(=O)Cc1ccc(O)cc1
active: [5]; at 50.0 µM 70.7%
inactive: [1]; [7] -18% | [1]; [8] -30% | [1]; at 50.0 µM 68.2% | [2]; [7] -20% | [2]; [8] -25% | [2]; at 50.0 µM 12.7% | [3]; [7] -10% | [3]; [8] -26% | [3]; at 50.0 µM 57% | [4]; [7] -5% | [4]; [8] 7% | [4]; at 50.0 µM 49.1% | [5]; [7] -24% | [5]; [8] -20% | [6]; [7] -48% | [6]; [8] -69% | [6]; at 50.0 µM 61%

O=C(Nc1ccccc1)c1ccc([N+](=O)[O-])o1
inactive: [1]; [7] 12% | [2]; [7] 3% | [3]; [7] 9% | [4]; [7] -2% | [4]; [8] 31% | [5]; [7] 2% | [6]; [7] 24%
active: [1]; [8] 83% | [1]; at 50.0 µM 96.3% | [2]; [8] 73% | [2]; at 50.0 µM 95.7% | [3]; [8] 82% | [3]; at 50.0 µM 98.6% | [4]; at 50.0 µM 80.2% | [5]; [8] 79% | [5]; at 50.0 µM 91.4% | [6]; [8] 91% | [6]; at 50.0 µM 98.5%

S=C1NC2=C(COC/C2=C\c2ccccc2Cl)C(c2ccccc2Cl)N1 (stereo not given)
active: [1]; [7] 94% | [1]; [8] 94% | [1]; at 50.0 µM 76.9% | [2]; [8] 96% | [2]; at 50.0 µM 81.5% | [3]; [8] 97% | [3]; at 50.0 µM 79.2% | [4]; [8] 96% | [4]; at 50.0 µM 76.8% | [5]; [8] 96% | [5]; at 50.0 µM 82% | [6]; [7] 92% | [6]; [8] 94% | [6]; at 50.0 µM 81.3%
inactive: [2]; [7] 47% | [3]; [7] 55% | [4]; [7] 53% | [5]; [7] 58%
